Source: PubChem BioAssay
RORg inh: ROR gamma (mouse) transcription inhibition; Drosophila S2 Gal4-RORgamma UAS-luciferase reporter, 20 h; P51450; hit rate 5.4% among 310,000; Potency, µM (doses to about 53.6 µM), actives largely listed as inhibitors; AID 2551; also: nearly all actives have a fitted effect of over 60% in size
Target sequence (P51450 whole entry, looked up, the tested form may be a part): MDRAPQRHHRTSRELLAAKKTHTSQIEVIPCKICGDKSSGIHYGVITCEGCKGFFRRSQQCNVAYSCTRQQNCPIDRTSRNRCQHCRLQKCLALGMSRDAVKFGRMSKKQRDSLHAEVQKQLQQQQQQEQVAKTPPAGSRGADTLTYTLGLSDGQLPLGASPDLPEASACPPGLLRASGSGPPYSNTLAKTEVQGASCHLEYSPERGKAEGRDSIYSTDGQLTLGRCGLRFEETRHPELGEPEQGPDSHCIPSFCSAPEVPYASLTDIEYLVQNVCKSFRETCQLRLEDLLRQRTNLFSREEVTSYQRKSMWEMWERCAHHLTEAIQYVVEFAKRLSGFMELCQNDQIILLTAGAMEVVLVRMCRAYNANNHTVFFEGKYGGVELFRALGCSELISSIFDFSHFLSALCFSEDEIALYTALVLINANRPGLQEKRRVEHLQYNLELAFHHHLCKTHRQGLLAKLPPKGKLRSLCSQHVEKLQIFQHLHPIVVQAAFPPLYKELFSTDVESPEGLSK
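Drosophila Schneider cells stably carrying a metallothionein-driven Gal4 DBD–ROR gamma fusion and a UAS-Photinus luciferase reporter were exposed to compound for 1 hr, then induced with copper sulfate (700 uM final) for 20 hr at ambient temperature before luminescence reading.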
IL-1B inflam inh: blocks inflammasome-driven IL-1 beta release | THP-1 LPS/ATP IL-1B secretion, AlphaLISA, 16 h; hits give low values | activity change, % at 57.5 µM | hit rate 4.7% among 360,000; in the data active = activity change below about -50%; inconclusive = mostly about -30% to -49%
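THP-1 cells pretreated 1 hr with compounds (up to 57.5 uM final), then stimulated with LPS (250 ng/mL final) plus ATP (1.25 mM final); secreted IL-1B measured by AlphaLISA after 16 hr, decreased signal indicating inhibition.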
LDHA block: LDHA (human) enzyme inhibition. hit rate 0.15% among 480,000. P00338. purified LDHA, NADH/diaphorase-resazurin fluorescence; hits give low values. AID 1347041. activity change, % (values are at about 110 or 230 µM); in the data active = activity change below about -30%; inconclusive = mostly about -25% to -30%
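LDH5 2 nM; NADH 0.06 mM, pyruvate 0.2 mM; 200 mM Tris pH 7.4, EDTA, Tween-20; 5 min RT. Detection: diaphorase 0.133 mg/mL + resazurin 37 µM, fluorescence ex540/em590 at 0 and 20 min; normalized to enzyme-free and DMSO wells.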
TDP1 cell noCPT: qHTS for Inhibitors of human tyrosyl-DNA phosphodiesterase 1 (TDP1): qHTS in cells in absence of CPT; DT40 Tdp1-/- hTDP1 cells, no CPT, ATP luminescence, 48 h; Potency, µM (highest dose often 46.2 µM), hits mostly inhibitors; hit rate 15% among 420,000; also: nearly all actives have a fitted effect of over 55% in size
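A cellular qHTS used chicken DT40 cells lacking endogenous Tdp1 but carrying stably transfected human TDP1. Compounds were applied without camptothecin, and cell growth kinetics were judged by ATP-dependent luminescence after ≥48 hr.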
DT40 TDP1 CPT: DT40-hTDP1 cell growth loss with CPT; Potency, µM (highest dose often 46.2 µM), usual class: inhibitors; hit rate 12% among 420,000; chicken DT40 Tdp1-/-;hTDP1 cells + 20 nM CPT, ATP luminescence, 48 h; also: nearly all actives have a fitted effect of over 55% in size
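Cell growth measured by CellTiter-Glo luminescence after a minimum 48 h, 37 C compound exposure with 20 nM CPT in Tdp1-knockout DT40 cells stably expressing hTDP1, seeded 400/well; qHTS titration format.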
Gal4-VP16 FLuc: Gal4-VP16 reporter inhibition counter-screen | Drosophila S2 Gal4-VP16 UAS-luciferase, luminescence, 20 h | AID 2546 | Potency, µM (highest dose often 53.6 µM), usual class: inhibitors | hit rate 3.5% among 310,000;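 also: Gal4-VP16 expression switched on by copper sulfate through the metallothionein promoter; nearly all actives have a fitted effect of over 50% in size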
Each line names hits and unclear results; the compound was inactive in the other large screens; ! = not active in a repeat. In the library only some 18% were active in any assay of this set; here they are far more common. Unless noted, calls follow the shape of the dose curve; as a rule, active = well fitted curve in the direction sought with a large enough effect; inconclusive = small, poorly fitted or top-dose-only effect, or another doubt; inactive = no such curve, though single readings can be large; an effect the other way counts as inactive or inconclusive.

Fc1ccc(Br)cc1-c1nnc2sc(Cn3cccn3)nn12	none (no result: RORg inh, IL-1B inflam inh, TDP1 cell noCPT, DT40 TDP1 CPT, Gal4-VP16 FLuc)
COc1ccc(C(=O)CSc2nc3ccc([N+](=O)[O-])cc3[nH]2)cc1	RORg inh inconclusive, TDP1 cell noCPT 16µM, DT40 TDP1 CPT inconclusive
COC(=O)c1cc(=O)n(Cc2ccc3c(c2)OCO3)c(=Nc2ccccc2)s1	RORg inh inconclusive, TDP1 cell noCPT inconclusive
CCn1c(=S)sc2c(=O)n(CC(=O)Nc3ccccc3OC)c(C)nc21	TDP1 cell noCPT inconclusive, DT40 TDP1 CPT inconclusive
Cc1cc(C[n+]2ccccc2)c(C)cc1C[n+]1ccccc1	none (no result: RORg inh, IL-1B inflam inh, TDP1 cell noCPT, DT40 TDP1 CPT, Gal4-VP16 FLuc)
COc1ccc(CCNc2ncnc3sc(C(=O)N4CCCCC4)c(C)c23)cc1OC	TDP1 cell noCPT 18µM (no result: RORg inh, IL-1B inflam inh, LDHA block, Gal4-VP16 FLuc)
CCOC(=O)C1=C(CSc2nc3ccccc3s2)NC(=O)NC1c1cccc([N+](=O)[O-])c1 (configuration not stated)	TDP1 cell noCPT inconclusive, DT40 TDP1 CPT 18.4µM
CC(C)[n+]1c(NCc2cc(Br)cc(Br)c2[O-])[nH]c2ccccc21	none (no result: RORg inh, IL-1B inflam inh, TDP1 cell noCPT, DT40 TDP1 CPT, Gal4-VP16 FLuc)
COC(=O)[C@H](C)N(Cc1ccc(Cl)c(Cl)c1)S(=O)(=O)CCNC1CCCC1	IL-1B inflam inh inconclusive, TDP1 cell noCPT 21µM, DT40 TDP1 CPT inconclusive (no result: RORg inh, Gal4-VP16 FLuc)
CCOC(=O)C1CCN(S(=O)(=O)c2ccc3c(c2)NC(=O)C(C)C(=O)N3)CC1 (configuration not stated)	TDP1 cell noCPT 23µM!
Cc1c([C@@H]2C[C@H]3CN(Cc4cccc(Cl)c4)C(=O)[C@]34CCCN24)cnn1C	TDP1 cell noCPT inconclusive, DT40 TDP1 CPT inconclusive
CNC(=O)C1(C)Cc2c(-c3ccc4c(c3)OCO4)ccnc2O1 (configuration not stated)	TDP1 cell noCPT inconclusive, DT40 TDP1 CPT inconclusive (no result: RORg inh, Gal4-VP16 FLuc)
Cc1ccc(C(c2nnnn2Cc2ccccc2)N2CCN(Cc3ccncc3)CC2)cc1 (configuration not stated)	TDP1 cell noCPT inconclusive, DT40 TDP1 CPT inconclusive (no result: RORg inh, IL-1B inflam inh, Gal4-VP16 FLuc)
CCC(C(=O)NC1CCCCC1)n1c(SCc2cccc(C)c2)nc2ccncc21 (configuration not stated)	RORg inh inconclusive, TDP1 cell noCPT inconclusive, DT40 TDP1 CPT 25.9µM, Gal4-VP16 FLuc inconclusive
Cc1ccc(/C=N/NC(=O)c2cc3c(ccc4ccccc43)o2)cc1[N+](=O)[O-]	TDP1 cell noCPT inconclusive, DT40 TDP1 CPT 26µM
CCc1ccc(CNC(=O)CSc2c3c(nc4ccc(Cl)cc24)CCCC3)cc1	TDP1 cell noCPT inconclusive (no result: RORg inh, IL-1B inflam inh, Gal4-VP16 FLuc)
COc1ccccc1-n1cc([C@@H]2C[C@H]3CN(c4ccccc4)C(=O)[C@]34CCCN24)cn1	IL-1B inflam inh -78.4
O=C(COC(=O)CNC(=O)c1ccccc1)NCCCc1ccccc1	none (no result: RORg inh, Gal4-VP16 FLuc)
CCC(Sc1nc2ccccc2c2nc(-c3ccccc3)nn12)C(=O)Nc1cccc(OC)c1 (configuration not stated)	TDP1 cell noCPT 18µM, DT40 TDP1 CPT inconclusive (no result: RORg inh, IL-1B inflam inh, Gal4-VP16 FLuc)
CCN(CC)C(=O)CN(C)C(=O)c1cc2cc(Cl)ccc2nc1C	none (no result: RORg inh, IL-1B inflam inh, TDP1 cell noCPT, DT40 TDP1 CPT, Gal4-VP16 FLuc)
CN(C(=S)NC1CCCCC1)C1(c2ccccc2Cl)CCCCC1=O (configuration not stated)	RORg inh 13µM, TDP1 cell noCPT inconclusive, Gal4-VP16 FLuc inconclusive
CCSc1nc(C)cc(C(F)(F)F)c1C#N	none (no result: RORg inh, IL-1B inflam inh, TDP1 cell noCPT, DT40 TDP1 CPT, Gal4-VP16 FLuc)
CC(C)N(C(=O)CSc1ccc(F)cc1)c1ccccc1	none (no result: RORg inh, IL-1B inflam inh, TDP1 cell noCPT, DT40 TDP1 CPT, Gal4-VP16 FLuc)
CN(C(=O)c1cccc(NC(=O)Cc2ccc(NC(=O)C3CCCN(C(=O)CCc4ccccc4)C3)cc2)c1)C1CCCCC1 (configuration not stated)	TDP1 cell noCPT 16.4µM, DT40 TDP1 CPT inconclusive (no result: RORg inh, Gal4-VP16 FLuc)
COc1cccc(Nc2c(Nc3cccc(OC)c3)c(=O)c2=O)c1	none
O=S(=O)(Nc1cccc2cccnc12)c1ccc(Br)s1	RORg inh 0.56µM, Gal4-VP16 FLuc 1.1µM (no result: IL-1B inflam inh, LDHA block, TDP1 cell noCPT, DT40 TDP1 CPT)
Cc1ccc(S(=O)(=O)N2CCCCC2)cc1NC(=O)COC(=O)c1ccccc1C(F)(F)F	none (no result: RORg inh, IL-1B inflam inh, TDP1 cell noCPT, DT40 TDP1 CPT, Gal4-VP16 FLuc)
O=C(C[C@@H]1C/C=C/CC[C@H](Cc2ccc(F)cc2)C(=O)OCCNC1=O)N[C@H](CO)Cc1ccccc1	TDP1 cell noCPT 11.6µM, DT40 TDP1 CPT 20.6µM (no result: RORg inh, Gal4-VP16 FLuc)
